Assay results: the supplement of paper PMC3545927
The list shows a part of the results. No count for the full screen is at hand.

B1: HC2214 (peptide)
chain: CAEVVTSKWVAGNASASA
B2: HC280 (peptide)
chain: CAWVAMTPTVAGNASASA
B3: HC50 (peptide)
chain: CATTPRSGSWAGNASASA
B4: HC612 (peptide)
chain: CAQASLLKVPAGNASASA
B5: HC673 (peptide)
chain: CALLAPITAYAGNASASA
B6: FS-1076 (peptide)
chain: CARVQRLRRGAGNASASA
B7: FS-931 (peptide)
chain: CAGYFRIRRGAGNASASA
B8: FS-538 (peptide)
chain: CAHPQRKRRGAGNASASA
B9: FS-1406 (peptide)
chain: CARSERNRRGAGNASASA
B10: FS-2237 (peptide)
chain: CARSERSVILAGNASASA
B11: FS-1122 (peptide)
chain: CAEVARLRRGAGNASASA
B12: HC1399 (peptide)
chain: CALQVLDSHYAGNASASA
B13: HC1416 (peptide)
chain: CALTPPHSAKAGNASASA
B14: HC2539 (peptide)
chain: CASTPCSPHLAGNASASA
B15: HC741 (peptide)
chain: CALKGSSGGPAGNASASA
B16: HC863 (peptide)
chain: CAAKLVALGIAGNASASA
B17: FS-634 (peptide)
chain: CAYLNRKRRGAGNASASA
B18: FS-541 (peptide)
chain: CAIKSRFGRGAGNASASA
B19: FS-595 (peptide)
chain: CAHLVPVLRGAGNASASA
B20: FS-1578 (peptide)
chain: CAVFQRKRRGAGNASASA
B21: HC904 (peptide)
chain: CARRGRTGRGAGNASASA
B22: FS-390 (peptide)
chain: CAYLHRVGRGAGNASASA
B23: FS-1523 (peptide)
chain: CAFSSRWGRGAGNASASA
B24: FS-3215 (peptide)
chain: CAVFKRDAHGAGNASASA
B25: FS-1454 (peptide)
chain: CAFPMRGRRGAGNASASA
B26: FS-1534 (peptide)
chain: CAICSRAARGAGNASASA
B27: HC824 (peptide)
chain: CALGIGTVLDAGNASASA
B28: HC2067 (peptide)
chain: CAVVCCSMFYAGNASASA
B29: FS-37 (peptide)
chain: CAISYRFPRGAGNASASA
B30: FS-960 (peptide)
chain: CARYFRKRRGAGNASASA
B31: FS-671 (peptide)
chain: CAKKERRPRGAGNASASA
B32: HC447 (peptide)
chain: CAGAGNNTLHAGNASASA
B33: HC456 (peptide)
chain: CADATYSRCGAGNASASA
B34: HC2314 (peptide)
chain: CAKVPCHRPSAGNASASA
B35: FS-2802 (peptide)
chain: CARRVRCSGAAGNASASA
B36: FS-113 (peptide)
chain: CAAENRALRLAGNASASA
B37: HC1023 (peptide)
chain: CAAEQFKQKAAGNASASA
B38: FS-1442 (peptide)
chain: CAAEIRLKRAAGNASASA
B39: FS-1405 (peptide)
chain: CARRSRCIRAAGNASASA
B40: HC1575 (peptide)
chain: CALGNIIMFAAGNASASA
B41: FS-496 (peptide)
chain: CARRSRLKRAAGNASASA
B42: FS-819 (peptide)
chain: CALGSRYKKAAGNASASA
B43: FS-50 (peptide)
chain: CALGRRTKRAAGNASASA
B44: HC699 (peptide)
chain: CAVCWTVYHGAGNASASA

Molecular target: furin, P09958
Assay: furin cleavage Z-score vs untreated control; higher = more cleavage, active = 3.5 or more, inactive = 1 or less, 8 variable residues between constant flanks
Procedure, shortened: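 The cleavage Z-score was derived for purified furin acting on 8-mer peptides held on magnetic beads and fused to a cDNA oligonucleotide. Digests lasted 7.5, 15 or 30 min at 1:10 enzyme:substrate in 50 mM HEPES pH 7.5 with CaCl2 and NaCl. Sequencing counts of released DNA, log-transformed against furin-free reactions, were lowess-adjusted and scaled by median absolute deviation.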

furin, P09958, sequence (P09958 whole entry): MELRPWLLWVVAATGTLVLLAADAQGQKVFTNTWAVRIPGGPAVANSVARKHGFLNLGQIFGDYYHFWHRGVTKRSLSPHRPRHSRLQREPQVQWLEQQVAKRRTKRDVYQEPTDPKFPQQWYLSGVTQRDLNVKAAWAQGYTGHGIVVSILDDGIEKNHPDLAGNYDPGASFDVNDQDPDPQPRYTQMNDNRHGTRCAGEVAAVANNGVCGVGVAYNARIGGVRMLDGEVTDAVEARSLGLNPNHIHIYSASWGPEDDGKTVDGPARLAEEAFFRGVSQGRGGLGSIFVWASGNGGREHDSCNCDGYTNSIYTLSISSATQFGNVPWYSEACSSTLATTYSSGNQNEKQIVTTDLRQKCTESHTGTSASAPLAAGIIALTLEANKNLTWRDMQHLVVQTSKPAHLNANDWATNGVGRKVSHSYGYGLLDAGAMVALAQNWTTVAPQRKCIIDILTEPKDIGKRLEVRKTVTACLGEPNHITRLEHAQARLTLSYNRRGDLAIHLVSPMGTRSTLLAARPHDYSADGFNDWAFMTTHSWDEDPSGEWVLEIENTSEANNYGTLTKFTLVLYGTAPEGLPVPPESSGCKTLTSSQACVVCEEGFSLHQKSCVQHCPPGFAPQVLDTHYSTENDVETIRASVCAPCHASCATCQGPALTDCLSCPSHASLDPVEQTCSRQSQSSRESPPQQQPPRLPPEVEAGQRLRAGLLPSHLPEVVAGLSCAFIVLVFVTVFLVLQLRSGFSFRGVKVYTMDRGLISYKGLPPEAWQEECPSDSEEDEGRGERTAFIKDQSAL

| Sequence | furin cleavage Z-score (7.5 min) | furin cleavage Z-score (15 min) | furin cleavage Z-score (30 min) |
| --- | --- | --- | --- |
| B1 | -0.244 (inactive) | -0.0853 (inactive) | -0.758 (inactive) |
| B2 | -0.409 (inactive) | 1.35 | 0.148 (inactive) |
| B3 | 0.195 (inactive) | -0.703 (inactive) | -1.47 (inactive) |
| B4 | -0.764 (inactive) | -0.112 (inactive) | 0.0537 (inactive) |
| B5 | -3.12 (inactive) | -1.42 (inactive) | -1.58 (inactive) |
| B6 | 6.03 (active) | 4.67 (active) | 4.95 (active) |
| B7 | 7.65 (active) | 7.42 (active) | 7.31 (active) |
| B8 | 8.91 (active) | 10.4 (active) | 7.34 (active) |
| B9 | 12.7 (active) | 13.3 (active) | 9.9 (active) |
| B10 | -0.162 (inactive) | 0.495 (inactive) | -1.51 (inactive) |
| B11 | 0.497 (inactive) | 0.166 (inactive) | 1.11 |
| B12 | 0.634 (inactive) | 0.79 (inactive) | -1.28 (inactive) |
| B13 | 0.524 (inactive) | 0.481 (inactive) | -0.0828 (inactive) |
| B14 | 2.23 | -1.13 (inactive) | 0.314 (inactive) |
| B15 | -0.0654 (inactive) | -1.8 (inactive) | -2.14 (inactive) |
| B16 | 0.999 (inactive) | -2.69 (inactive) | 0.907 (inactive) |
| B17 | 9.69 (active) | 11.9 (active) | 7.89 (active) |
| B18 | 4.29 (active) | 4.38 (active) | 4.05 (active) |
| B19 | 0.989 (inactive) | -0.535 (inactive) | -1.61 (inactive) |
| B20 | 12.4 (active) | 12.7 (active) | 9.42 (active) |
| B21 | -0.725 (inactive) | -0.224 (inactive) | -0.511 (inactive) |
| B22 | 3.96 (active) | 5.69 (active) | 4.8 (active) |

| Sequence | furin cleavage Z-score (7.5 min) | furin cleavage Z-score (15 min) | furin cleavage Z-score (30 min) |
| --- | --- | --- | --- |
| B23 | -2.35 (inactive) | 0.914 (inactive) | -0.211 (inactive) |
| B24 | -0.773 (inactive) | -0.315 (inactive) | 1.52 |
| B25 | -0.221 (inactive) | -0.337 (inactive) | 0.17 (inactive) |
| B26 | -0.759 (inactive) | 0.0398 (inactive) | -0.381 (inactive) |
| B27 | -0.583 (inactive) | 0.0553 (inactive) | -0.254 (inactive) |
| B28 | -1.42 (inactive) | 0.168 (inactive) | -1.67 (inactive) |
| B29 | 4.87 (active) | 7.38 (active) | 6.94 (active) |
| B30 | 10.2 (active) | 11.6 (active) | 9.02 (active) |
| B31 | 1.59 | 2.08 | 0.765 (inactive) |
| B32 | -0.871 (inactive) | 0.802 (inactive) | -0.559 (inactive) |
| B33 | 0.156 (inactive) | 1.42 | 0.00204 (inactive) |
| B34 | 1.64 | 0.0197 (inactive) | 0.762 (inactive) |
| B35 | -0.409 (inactive) | 0.495 (inactive) | 0.927 (inactive) |
| B36 | 0.559 (inactive) | -1.89 (inactive) | 1.32 |
| B37 | 0.841 (inactive) | 0.435 (inactive) | -1.43 (inactive) |
| B38 | 9.68 (active) | 9.78 (active) | 8.4 (active) |
| B39 | 9.51 (active) | 10.1 (active) | 8.44 (active) |
| B40 | -0.725 (inactive) | -1.13 (inactive) | -0.0117 (inactive) |
| B41 | 11.4 (active) | 11.7 (active) | 8.87 (active) |
| B42 | -0.0568 (inactive) | -0.0472 (inactive) | -0.113 (inactive) |
| B43 | 9.24 (active) | 10.5 (active) | 6.44 (active) |
| B44 | -0.241 (inactive) | 1.41 | -1.21 (inactive) |
